# Measurements reported in PubChem BioAssay (EPA / NIEHS).
# Records with an inconclusive call do not appear. Calls of active or inactive are those of the source. How the source made its calls: active means hit-call score of the fitted dose curve at least 0.9, where 1 is the maximum; inconclusive means response in the unintended direction; inactive means score below 0.9.
# Molecular target: human Peroxisome Proliferator-activated Receptor delta (PPARd), PPARD (gene 5467) (UniProt Q03181)
# Assay: ATG_PPARd_TRANS: Attagene TRANS-FACTORIAL HepG2 Assay for human Peroxisome Proliferator-activated Receptor delta (PPARd) (AID 2283002)
# Experimental: ATG_TRANS is a cell-based, multiplexed-readout assay that uses HepG2, a human liver cell line, with measurements taken at 24 hours after chemical dosing in a 24-well plate.ATG_PPARd_TRANS is one of 30 assay component(s) measured or calculated from the ATG_TRANS assay. It is designed to make measurements of mRNA induction, a form of inducible reporter, as detected with fluorescence intensity signals by Reverse transcription polymerase chain reaction (RT-PCR) and Capillary electrophoresis technology.Data from the assay component ATG_PPARd_TRANS was analyzed into 1 assay endpoint. This assay endpoint, ATG_PPARd_TRANS, was analyzed in the positive analysis fitting direction relative to DMSO as the negative control and baseline of activity. Using a type of inducible reporter, measures of mRNA for gain-of-signal activity can be used to understand the reporter gene at the transcription factor-level as they relate to the gene PPARD. Furthermore, this assay endpoint can be referred to as a primary readout, because this assay has produced multiple assay endpoints where this one serves a reporter gene function. To generalize the intended target to other relatable targets, this assay endpoint is annotated to the nuclear receptor intended target family, where the subfamily is non-steroidal.
# Human liver HepG2 cells are transiently transfected with multiple reporter transcription units (MRTUs) in 6-well plates using FuGene 6 reagent (Roche; 3 ml FuGene/1 mg DNA). The MRTU constructs are regulated by a cis-regulating element (promoter). […] A major difference between the CIS and TRANS system is that in CIS activities of endogenous TFs are measured, whereas the TRANS assay evaluates changes in activities of exogenous, chimeric NR-Gal4 proteins. […] At the end of 24 hour incubation, total RNA was isolated using TriZol reagent (Invitrogen). The isolated RNA is then reverse-transcribed using oligo(dT) primer and Mo-MLV reverse transcriptase (Invitrogen) with DNAse I (Ambion) treatment for 30 min. The one-tenth of the produced cDNA was amplified by PCR using Taq DNA polymerase (Invitrogen) and two reporter sequence-specific primers. The PCR products were fluorescently labeled by primer extension with 6-arboxyfluorescein (6-FAM) 5'-labeled reporter sequence-specific primer (2 min at 95 C, 20 s at 68 C and 10 min at 72 C) and these products were digested with 5U of HpaI (New England Biolabs) for 2h at 37 C. The fragments were purified using Qiaquick PCR columns (Qiagen), analyzed on an ABI 3130xL genetic analyzer (Applied Biosystems) with peak positions identified by using a set of X-rhodamine (ROX)-labeled MapMarker1000 molecular weight standards (BioVentures). The raw capillary electrophoresis data was processed using Attagraph software (Attagene).
# human Peroxisome Proliferator-activated Receptor delta (PPARd), PPARD (gene 5467), sequence (Q03181 whole entry, looked up): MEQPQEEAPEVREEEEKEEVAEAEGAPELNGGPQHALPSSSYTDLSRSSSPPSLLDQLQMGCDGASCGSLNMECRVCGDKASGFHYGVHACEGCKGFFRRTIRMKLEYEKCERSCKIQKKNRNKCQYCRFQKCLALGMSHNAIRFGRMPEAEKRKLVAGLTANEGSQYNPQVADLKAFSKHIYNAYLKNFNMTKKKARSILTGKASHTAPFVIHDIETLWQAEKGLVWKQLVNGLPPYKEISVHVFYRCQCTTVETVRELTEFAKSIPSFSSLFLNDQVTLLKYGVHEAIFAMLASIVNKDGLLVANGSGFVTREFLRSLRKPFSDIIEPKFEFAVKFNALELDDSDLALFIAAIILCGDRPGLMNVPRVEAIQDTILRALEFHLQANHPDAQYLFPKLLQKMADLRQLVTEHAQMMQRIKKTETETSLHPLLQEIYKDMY
row,Compound,outcome
1,COC(=O)N(C(=O)N1CO[C@@]2(C(=O)OC)Cc3cc(Cl)ccc3C2=N1)c1ccc(OC(F)(F)F)cc1,inactive
2,COP(=S)(OC)SCn1nnc2ccccc2c1=O,inactive
3,COC(=O)NC(=S)Nc1ccccc1NC(=S)NC(=O)OC,inactive
4,CC(C)=CC1C(C(=O)OCc2coc(Cc3ccccc3)c2)C1(C)C (stereo not given),inactive
5,CCCCC(O)(Cn1cncn1)c1ccc(Cl)cc1Cl (stereo not given),inactive
6,CNC(=O)N(C)c1nnc(C(C)(C)C)s1,inactive
7,O=c1n(Cl)c(=O)n(Cl)c(=O)n1Cl,inactive
8,CS(=O)(=O)c1ccc(C(=O)C2C(=O)CCCC2=O)c([N+](=O)[O-])c1,inactive
9,Cn1c(-c2ccccc2)cc(-c2ccccc2)[n+]1C,inactive
10,CC(C)N1C(=O)N(c2ccccc2)CSC1=NC(C)(C)C,inactive
11,CCSC(=O)N1CCCCCC1,inactive
12,N#CN=C1SCCN1Cc1ccc(Cl)nc1,inactive
13,CC(C)Oc1cccc(NC(=O)c2ccccc2C(F)(F)F)c1,inactive
14,CCN(CC)C(=O)C(C)Oc1cccc2ccccc12 (stereo not given),inactive
15,Cc1nc(N(C)C)nc(OC(=O)N(C)C)c1C,inactive
16,CC(C)N1C(=O)c2ccccc2NS1(=O)=O,inactive
17,COC(=O)c1c(C(F)F)nc(C(F)(F)F)c(C2=NCCS2)c1CC(C)C,inactive
18,CCOP(=O)(OCC)Oc1nc(Cl)c(Cl)cc1Cl,inactive
19,CCN(CC)c1nc(C)cc(OP(=S)(OC)OC)n1,inactive
20,CO/N=C(/C1=NOCCO1)c1ccccc1Oc1ncnc(Oc2ccccc2Cl)c1F,inactive

row,Compound,outcome
1,O=C(Nc1ccccc1-c1ccc(Cl)cc1)c1cccnc1Cl,inactive
2,CC1(C)C(C(=O)OC(C#N)c2cccc(Oc3ccccc3)c2)C1(C)C (stereo not given),inactive
3,CCCN(CC)CC1COC2(CCC(C(C)(C)C)CC2)O1 (stereo not given),inactive
4,Cc1cc(C)nc(Nc2ccccc2)n1,inactive
5,CN=C=S,inactive
6,CSC(=O)c1c(C(F)F)nc(C(F)(F)F)c(C(=O)SC)c1CC(C)C,inactive
7,COP(=O)(OC)O/C(C)=C/C(=O)N(C)C,inactive
8,Cc1c(COC(=O)[C@@H]2[C@H](/C=C(\Cl)C(F)(F)F)C2(C)C)cccc1-c1ccccc1,inactive
9,O=P(O)(O)CCCl,inactive
10,CCOc1nc(F)cc2nc(S(=O)(=O)Nc3c(Cl)cccc3Cl)nn12,inactive
11,Nc1cnn(-c2ccccc2)c(=O)c1Cl,inactive
12,CCNC(=O)NC(=O)C(C#N)=NOC,inactive
13,COP(=S)(OC)Oc1ccc([N+](=O)[O-])c(C)c1,inactive
14,CC1(C)CON(Cc2ccccc2Cl)C1=O,inactive
15,CCCC(=NOCC)C1=C(O)CC(CC(C)SCC)CC1=O (stereo not given),inactive
16,O=C1C2CC=CCC2C(=O)N1SC(Cl)(Cl)Cl (stereo not given),inactive
17,N#Cc1c(Cl)cccc1Cl,inactive
18,CC(C)Nc1nc(Cl)nc(NC(C)C)n1,inactive
19,CC(C)C1(C)N=C(c2ncccc2C(=O)O)NC1=O (stereo not given),inactive
20,CC(C)(C)C(=O)C(Oc1ccc(Cl)cc1)n1cncn1 (stereo not given),inactive
